This is a sample that favours compounds with a hit; in the whole collection about 31% have one here.
CYP2C9 inhib: human CYP2C9 inhibition; P11712; CYP2C9 Supersomes, luciferin-H conversion, luminescence; inhibition, % at 5 µM; 96,000 compounds, 20% hits;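 active = blocking of liver enzyme CYP2C9 beyond about 50% at 5 µM, limit read from the data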
CYP2C19 inhib: human CYP2C19 inhibition | P33261 | CYP2C19 Supersomes, luciferin-H EGE luminescence, 30 min | inhibition, % at 5 µM | 96,000 compounds, 21% hits | AID 778;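 active = CYP2C19 inhibition above a set limit at 5 µM in the primary screen, cut at about 50% in these data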;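 also: plate controls were negative control wells for no effect and 2.5 mM tranylcypromine positive control for full effect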
Target sequence (P33261 whole entry, looked up): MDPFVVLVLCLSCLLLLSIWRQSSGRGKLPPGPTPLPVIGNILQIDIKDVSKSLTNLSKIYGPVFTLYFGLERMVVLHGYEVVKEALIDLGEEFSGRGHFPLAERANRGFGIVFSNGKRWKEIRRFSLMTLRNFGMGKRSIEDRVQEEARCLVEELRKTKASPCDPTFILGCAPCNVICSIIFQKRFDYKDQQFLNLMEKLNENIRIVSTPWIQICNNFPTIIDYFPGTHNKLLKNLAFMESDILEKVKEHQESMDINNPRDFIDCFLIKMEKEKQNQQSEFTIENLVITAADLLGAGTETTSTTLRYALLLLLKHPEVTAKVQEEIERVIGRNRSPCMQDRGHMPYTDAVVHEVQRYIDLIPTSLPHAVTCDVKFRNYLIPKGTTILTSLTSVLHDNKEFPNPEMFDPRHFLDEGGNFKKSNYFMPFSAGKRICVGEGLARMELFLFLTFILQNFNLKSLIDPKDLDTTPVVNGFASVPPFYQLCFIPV
CYP2C19 act: cytochrome P450 2C19 (human) activation; P33261; recombinant CYP2C19, luciferin-H EGE luminescence; hits give high values; 0 = fully inhibited enzyme, 1 = untreated enzyme; activation factor at 5 µM; 96,000 tested, under 10 active; AID 1025;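 active = activation factor of at least 2 at 5 µM in the primary screen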;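 also: 0 = wells with 2.5 mM tranylcypromine and 1 = vehicle-only wells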
CYP2C9 activ: CYP2C9 (human) activation | 96,000 compounds, 1.4% hits | P11712 | activation factor at 5 µM | recombinant CYP2C9, luciferin-H conversion, luminescence; hits give high values; factor 1 = untreated enzyme, 0 = blocked;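 active = activation factor of 2 or more for CYP2C9 at a 5 µM dose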;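 also: 0 = sulfaphenazole-blocked wells and 1 = vehicle-only wells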
PLAP act: activators of human placental alkaline phosphatase; purified PLAP enzyme, luminescent substrate read-out; hits give high values; P05187; 96,000 compounds, 1.2% hits; activation fold at 20 µM; in the data active = activation fold above about 2
* marks the source's active call; other numbers are inactive results.

SMILES	CYP2C9 inhib	CYP2C19 inhib	CYP2C19 act	CYP2C9 activ	PLAP act
COCCn1c(N2CCN(c3ccc(OC)cc3)CC2)nc2c1c(=O)[nH]c(=O)n2C	42	61*	0.4	0.6	1.2
CCOC(=O)N1CCC(NC(=O)C2CCCCN2S(=O)(=O)c2ccc(F)cc2)CC1 (centres undefined)	16	28	0.7	0.8	1.6
CCOC(=O)N1CCC(N2C(=O)c3ccccc3C2Nc2ccc3c(c2)OCCO3)CC1 (centres undefined)	47	33	0.7	0.5	1.6
CC(C)CCn1c(C(C)O)nc2ccccc21 (centres undefined)	12	17	0.8	0.9	1
CN(C)c1ccc(P(=O)(OCc2ccccc2)C(O)c2ccncc2)cc1 (centres undefined)	63*	66*	0.3	0.4	1.1
CCCSc1nc(C)nc2c1c(=O)n(C)c(=O)n2C	7	5	0.9	0.9	1
CCCN(Cc1cc2ccc(C)cc2[nH]c1=O)C(=O)c1cccnc1	-17	-5	1	1.2	1
COc1cc2ccccc2cc1C(=O)O	82*	21	0.8	0.2	1
CCC(Oc1ccccc1)C(=O)Nc1ccccn1 (centres undefined)	44	75*	0.3	0.6	1.1
CCNC(=O)N1c2ccc(OCC)cc2C(C)=CC1(C)C	50*	67*	0.3	0.5	1.4
CCOc1ccc(S(=O)(=O)N(CC(N)=O)c2ccc(C)cc2)cc1	41	71*	0.3	0.6	1
COc1ccc(C2(O)CCN(C(=O)c3ccc4c(c3)OCO4)CC2)cc1	37	30	0.7	0.6	1.2
COc1cccc(-c2cc(C(=O)NCCc3ccccc3)no2)c1	20	12	0.9	0.8	0.9
CCOC(=O)CSc1nc2ccccc2n1CC(=O)N(C(C)C)C(C)C	4	-13	1.1	1	1
Cc1nn(-c2ccccc2)c2nc(-c3ccncc3)cc(C(=O)NCc3ccco3)c12	94*	91*	0.1	0.1	1.5
CCOc1ccc(CNC(=O)c2cc3oc4ccccc4c3n2C)cc1	52*	23	0.8	0.5	1.1
Cc1ccc(C2C3CN(C(C)C)CC=C3C(C#N)=C(N)C2(C#N)C#N)cc1 (centres undefined)	45	23	0.8	0.5	1.3
CCn1c2ccccc2c2cc(NC(=O)c3ccco3)ccc21	-40	45	0.5	1.4	0.9
Cn1nnnc1SCC(=O)c1cccs1	4	9	0.9	1	0.9
Cc1ccccc1Cn1nc(C)c(NC(=O)c2noc3c2CCc2ccccc2-3)c1C	79*	58*	0.4	0.2	1.4
O=C(Nc1cc(S(=O)(=O)N2CCCC2)ccc1Cl)C1=COCCO1	36	52*	0.5	0.6	0.8
CC(=O)c1ccc(OCCCC(=O)OCc2nnc(-c3ccc(Cl)cc3)o2)cc1	-101	36	0.6	2*	1.8
Cc1sc2nc(SCC(=O)NCCOCCO)n(C)c(=O)c2c1C	17	15	0.8	0.8	1.5
Cc1ccc(S(=O)(=O)Nc2cccc(NC(=O)CN3CCCCC3)c2)cc1	92*	92*	0.1	0.1	1.6
S=c1[nH]nc(C2COc3ccccc3O2)o1 (centres undefined)	50	6	0.9	0.5	1.7
SMILES	CYP2C9 inhib	CYP2C19 inhib	CYP2C19 act	CYP2C9 activ	PLAP act
O=C1Nc2ccc(S(=O)(=O)NCCC3=CCCCC3)c3cccc1c23	37	61*	0.4	0.6	0.8
CCCCn1ccc(=O)c2c(C(F)(F)F)nccc21	-6	-8	1.1	1.1	0.8
COc1ccc(-c2cc(C(=O)N/N=C/c3ccc(OC)c(COCC(F)(F)C(F)F)c3)c3ccccc3n2)c(OC)c1	88*	79*	0.2	0.1	1.3
COCCCN(C(=O)Nc1ccccc1)C(C)c1ccncc1 (centres undefined)	60*	77*	0.2	0.4	1
CCCC(=O)c1cc(F)c(N2CCOCC2)cc1C	43	53*	0.5	0.6	1.1
CCOC(=O)c1c(C)[nH]c(C)c1C(=O)COc1ccc(NC(=O)c2ccco2)cc1	93*	88*	0.1	0.1	1.4
CCCSC(=O)N(CC)CC(=O)Nc1c(CC)cccc1CC	62*	66*	0.3	0.4	1
Cc1ccc(C(=O)COC(=O)CCC(=O)Nc2cccc(Cl)c2)cc1[N+](=O)[O-]	-3	18	0.8	1	1.1
Cc1ccccc1C(O)c1ccccn1 (centres undefined)	6	17	0.8	0.9	1.1
O=C(Nc1ccc(Cl)cc1)N(Cc1cccnc1)Cc1ccco1	90*	100*	0	0.1	0.9
COc1cc(NC(=O)CN2CCN(Cc3ccc4c(c3)OCO4)CC2)cc(OC)c1	47	49	0.5	0.5	1.5
COc1ccc(CNC(=O)C2CC(=O)N(c3ccc(OCC(=O)N4C(C)CCCC4C)cc3)C2)cc1 (centres undefined)	61*	31	0.7	0.4	1.4
CCOC(=O)C1=C(C)Nc2ncnn2C1c1cc(Br)ccc1F (centres undefined)	42	40	0.6	0.6	0.9

Compound activity from PubChem.
